The campaign covered roughly 2,100 compounds. About 320 (15%) were called active. About 52% were inconclusive and are not listed. Calls follow the shape of the dose curve; as a rule, active = well fitted cell-killing curve with a large enough effect; inconclusive = small, poorly fitted or top-dose-only effect, or effect the other way; inactive = flat fitted curve, though single readings scatter. Some of the results follow. Entries that show only a call come without a potency.
Experiment: Viability Counterscreen for CMV-Luciferase Assay of Inhibitors of ATXN expression; also: nearly all actives have a fitted effect of over 55% in size
Settings: HEK-293 CMV-luciferase cells viability, protease fluorescence, 24 h
Outline: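 In the same wells, a multiplexed format measured viability and then the CMV-luciferase signal in HEK-293 cells following 24 hr compound exposure at several concentrations. The viability substrate was Gly-Phe-AFC at 25 uM final.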
Potency is read from the fitted curve at half-maximal effect.

Question: Which Potency does the source give for `Clc1c(Cl)c(Cl)c2n[nH]nc2c1Cl` here?
Answer: inactive

Question: For `Cc1cc(N/N=C/c2ccccc2[N+](=O)[O-])nc(-n2nc(C)cc2C)n1`, which Potency is on record?
Answer: 12.6 µM (active)

Question: Which Potency does the source give for `C/C(=N\NC(=O)c1cc(C2CC2)nc2ccccc12)c1ccc(O)cc1O` here?
Answer: inactive

Question: For `Cc1cc(OCc2nc(N)nc(N)c2-c2ccc(Cl)c(Cl)c2)ccc1[N+](=O)[O-]`, which Potency is on record?
Answer: inactive

Question: Which Potency does the source give for `COc1ccc(NC(C)C(=O)N/N=C/c2c(O)ccc3ccccc23)cc1` (configuration not stated) here?
Answer: 8.91 µM (active)

Question: Which Potency does the source give for `Cc1c(C(=O)Nc2nccs2)sc2nc(-c3cccs3)cc(C(F)(F)F)c12` here?
Answer: inactive

Question: With `O=C(N/N=C/c1cc(Br)ccc1O)C(c1ccncc1)N1CCOCC1` (configuration not stated) as the molecule, how does the Potency read?
Answer: inactive

Question: With `O=C(c1ccc(S(=O)(=O)c2cccc(Cl)c2)c([N+](=O)[O-])c1)N1CCN(Cc2ccccc2)CC1` as the molecule, how does the Potency read?
Answer: 15.8 µM (active)

Question: For `O=C(Nc1ccc(N2CCOCC2)c(Cl)c1)c1c(F)c(F)c(F)c(F)c1F`, which Potency is on record?
Answer: inactive

Question: Which Potency does the source give for `OCCNc1c2ccccc2nc2ccccc12` here?
Answer: inactive

Question: With `CCc1cc2c(N3CCN(c4nnc(CC)s4)CC3)ncnc2s1` as the molecule, how does the Potency read?
Answer: inactive

Question: For `O=C(Nc1ccccc1NC(=O)NC1CCCCC1)NC1CCCCC1`, which Potency is on record?
Answer: 20 µM (active)

Question: With `CC(C)CCNC(=O)COc1cccc2c1OC(C)(C)C2` as the molecule, how does the Potency read?
Answer: inactive

Question: Which Potency does the source give for `Cc1csc(NC(=O)COCC(=O)O)c1-c1nc2ccccc2s1` here?
Answer: inactive

Question: With `CCC1(c2ccccc2)ON(c2c(Br)cccc2Br)C1=O` (configuration not stated) as the molecule, how does the Potency read?
Answer: 17.8 µM (active)

Question: Which Potency does the source give for `Cc1cc(C)c(C(=O)N2CCCC(N3CCN(c4cccc(C(F)(F)F)c4)CC3)C2)o1` (configuration not stated) here?
Answer: inactive

Question: Which Potency does the source give for `Cc1cc(C(=O)CN2C(=O)c3ccccc3S2(=O)=O)c(C)n1C(C)C` here?
Answer: inactive

Question: For `COc1ccccc1C(CCNCc1ccccc1)c1ccc(OC(C)C)cc1` (configuration not stated), which Potency is on record?
Answer: inactive

Question: With `COc1cc(C#Cc2c(-c3cncn3C)n(C)c3ccc(-c4cnc(N5CCOCC5)nc4)cc23)cc(OC)c1` as the molecule, how does the Potency read?
Answer: inactive

Question: For `CCCOc1ccccc1C1NC(=O)NC(C)=C1C(=O)OCc1ccccc1` (configuration not stated), which Potency is on record?
Answer: inactive

Question: For `OC(c1cc(-c2cccc(Cl)c2)nc2ccccc12)C1CCCCN1` (configuration not stated), which Potency is on record?
Answer: 17.8 µM (active)

Question: Which Potency does the source give for `Nc1ncn([C@@H]2O[C@H](CO)[C@@H](O)[C@H]2O)c(=O)n1` here?
Answer: 6.31 µM (active)

Question: For `CN(C)CCNc1ncnc2c1sc1nc(N3CCOCC3)c3c(c12)CC(C)(C)SC3`, which Potency is on record?
Answer: 17.8 µM (active)

Question: For `O=C(NCc1cc(C(F)(F)F)ccc1Cl)c1cccc2c1C(=O)c1ccc(N3CCOCC3)cc1S2(=O)=O`, which Potency is on record?
Answer: inactive

Question: With `COc1ccc2nc(C)cc(NCc3ccc(F)cc3)c2c1` as the molecule, how does the Potency read?
Answer: inactive

Question: For `O=C(NC(c1ccccc1)c1c(O)ccc2ccccc12)c1ccccc1Cl` (configuration not stated), which Potency is on record?
Answer: inactive

Question: With `COc1ccc(/C=C/C(=O)Nc2cccc(F)c2)cc1S(=O)(=O)N1CCOCC1` as the molecule, how does the Potency read?
Answer: inactive

Question: With `CN1C(=O)/C(=C\c2ccccc2F)Sc2ccc(C(=O)NC3CCN(Cc4ccccc4)CC3)cc21` as the molecule, how does the Potency read?
Answer: inactive

Question: With `O=C(Nc1ccc(N2CCN(C(=O)c3ccccc3)CC2)c(Cl)c1)c1ccc(Br)o1` as the molecule, how does the Potency read?
Answer: inactive

Question: With `CC(=O)c1c(C)[nH]c(C(=O)Nc2nc(-c3ccc(-c4ccccc4)cc3)cs2)c1C` as the molecule, how does the Potency read?
Answer: 11.2 µM (active)

Question: Which Potency does the source give for `COc1cccc(/C=N/n2c(N)c(S(=O)(=O)c3cccs3)c3nc4ccccc4nc32)c1OC` here?
Answer: 14.1 µM (active)

Question: With `O=C(Cc1coc2cc3c(cc12)CCC3)OCC(=O)N1CCCC1=O` as the molecule, how does the Potency read?
Answer: inactive

Question: Which Potency does the source give for `CN1CCN(c2nc(Nc3ccc(F)cc3)nc(Nc3ccc(F)cc3)n2)CC1` here?
Answer: inactive

Question: Which Potency does the source give for `CS(=O)(=O)N(CC(O)CON=C1c2ccccc2-c2ccccc21)c1ccc(F)cc1` (configuration not stated) here?
Answer: inactive

Question: Which Potency does the source give for `CCC1=C(OC(=O)N(CC)CC)N2C(=O)OC(=NCCc3c[nH]c4ccccc34)[C@]2(Cc2ccccc2)[C@H]2C1=CC[C@H]1C(=O)N(c3ccccc3)C(=O)[C@H]12` here?
Answer: inactive

Question: With `CC(C)COCc1ccc(O)c2ncccc12` as the molecule, how does the Potency read?
Answer: inactive

Question: For `CC(O)CNCCNCc1c(OCc2ccccc2)ccc2ccccc12` (configuration not stated), which Potency is on record?
Answer: inactive

Question: Which Potency does the source give for `COc1ccc(CNc2ncnc3c2[nH]c2ccccc23)cc1` here?
Answer: 14.1 µM (active)

Question: With `NS(=O)(=O)c1ccc(N2N=C(c3ccccc3)CC2c2ccc(F)cc2)cc1` (configuration not stated) as the molecule, how does the Potency read?
Answer: inactive

Question: For `CC1(C)Cc2c(c(N3CCOCC3)nc3sc4c(NN)ncnc4c23)CS1`, which Potency is on record?
Answer: inactive

Question: Which Potency does the source give for `CC(N)c1csc(NC(=O)c2cc(C(C)(C)C)nn2Cc2ccccc2)n1` (configuration not stated) here?
Answer: inactive

Question: With `CC(=O)c1cccc(-c2ccnc3c2CC(C(=O)Nc2ccc(F)c(Cl)c2)O3)c1` (configuration not stated) as the molecule, how does the Potency read?
Answer: inactive

Question: Which Potency does the source give for `Clc1ccc(SCc2cc(N3CCOCC3)nc(-c3ccccn3)n2)cc1` here?
Answer: 17.8 µM (active)

Question: Which Potency does the source give for `Cn1nc(C(=O)N2CCN(c3ccc(Cl)cc3)CC2)c2c1-c1ccccc1S(=O)(=O)C2` here?
Answer: inactive

Question: With `Cc1cccc(/C=C/C(=O)c2ccc([N+](=O)[O-])o2)c1` as the molecule, how does the Potency read?
Answer: 3.16 µM (active)

Question: With `CC(=O)N1CCCc2cc(S(=O)(=O)N3CCCC(C(=O)N4CCN(c5cc(C)ccc5C)CC4)C3)ccc21` (configuration not stated) as the molecule, how does the Potency read?
Answer: inactive

Question: Which Potency does the source give for `O=[N+]([O-])c1cc(Cl)c(O)c2ncccc12` here?
Answer: 11.2 µM (active)

Question: For `Cc1ccc2c(Cl)cc(Cl)c(OCC(=O)Nc3cc(S(=O)(=O)N(C)C)ccc3C)c2n1`, which Potency is on record?
Answer: inactive

Question: For `CN(c1ccccc1)c1ccc(/C=N/NC(=O)CC#N)cc1`, which Potency is on record?
Answer: inactive

Question: For `CC(=O)NC(c1ccco1)c1cc(Cl)c2cccnc2c1O` (configuration not stated), which Potency is on record?
Answer: inactive

Question: Which Potency does the source give for `O=C(N/N=C/c1ccc([N+](=O)[O-])s1)c1ccccc1Br` here?
Answer: 20 µM (active)

Question: For `CN(C)CCCN(C(=O)c1ccc(S(=O)(=O)N2CCCC2)cc1)c1nc2ccc(Br)cc2s1`, which Potency is on record?
Answer: 31.6 µM (active)

Question: Which Potency does the source give for `CC(C)(C)c1ccc(C(=O)N2CCCCCC2=O)cc1` here?
Answer: inactive

Question: Which Potency does the source give for `Cc1ccc2nc(-c3ccccc3)nn2c1` here?
Answer: inactive

Question: Which Potency does the source give for `CN(C)CCNc1ccc2ncn3c4ccc(O)cc4c(=O)c1c23` here?
Answer: inactive

Question: For `CCCC(=O)NC(c1ccco1)c1cc(Cl)c2cccnc2c1O` (configuration not stated), which Potency is on record?
Answer: inactive

Question: With `Cc1ccc(/C=C2/CNC/C(=C/c3ccc(C)cc3)C2=O)cc1` as the molecule, how does the Potency read?
Answer: 8.91 µM (active)

Question: Which Potency does the source give for `OC(c1ccc(Cl)cc1)c1ncc(-c2cccc(C(F)(F)F)c2)[nH]1` (configuration not stated) here?
Answer: inactive

Question: With `CCOCCn1ccc2c(OCC(=O)Nc3ccc(OC)c(OC)c3)cccc2c1=O` as the molecule, how does the Potency read?
Answer: inactive

Question: With `O=C(C(Br)=Cc1ccccc1)c1ccccc1` as the molecule, how does the Potency read?
Answer: 7.94 µM (active)

Question: Which Potency does the source give for `CC1(C(=O)NCc2ccco2)CCN1C(=O)C1(c2ccccc2)CC1` (configuration not stated) here?
Answer: inactive

Question: With `COC(=O)[C@H]1C[C@H](OC(=O)NC2CC2)[C@@]2(O)CN(S(=O)(=O)c3ccc(C)cc3)CC2[C@H]1C(=O)OC` (some centres not stated) as the molecule, how does the Potency read?
Answer: inactive

From PubChem BioAssay AID1745849 (National Center for Advancing Translational Sciences (NCATS), 2022)
